This note sets out measurements from PubChem BioAssay AID1259341 (Broad Institute, 2017).

Molecules are shown by their SMILES. Unmarked numbers belong to inactive results.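 How the source made its calls: active means activity change under -35% in any replicate well, with more than 20 beads read in that well; inactive means the rest.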

For the assay, the target named is Caspase recruitment domain-containing protein 9 (Homo sapiens) + E3 ubiquitin-protein ligase TRIM62 (Homo sapiens) (UniProt Q9H257+Q9BVG3). Nature of the assay: CARD9/TRIM62 protein interaction inhibitors – cell lysate, HEK293FT lysates, Luminex bead ELISA, primary screen (AID 1259341).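 Further: PE anti-Flag signal of Flag-CARD9 captured by myc-TRIM62 beads.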 The conditions noted are these: PE fluorescence, stronger effect = lower value, concentration not given here.
Chain of Caspase recruitment domain-containing protein 9 (Homo sapiens) + E3 ubiquitin-protein ligase TRIM62 (Homo sapiens) (Q9BVG3 whole entry, looked up, the tested form may be a part): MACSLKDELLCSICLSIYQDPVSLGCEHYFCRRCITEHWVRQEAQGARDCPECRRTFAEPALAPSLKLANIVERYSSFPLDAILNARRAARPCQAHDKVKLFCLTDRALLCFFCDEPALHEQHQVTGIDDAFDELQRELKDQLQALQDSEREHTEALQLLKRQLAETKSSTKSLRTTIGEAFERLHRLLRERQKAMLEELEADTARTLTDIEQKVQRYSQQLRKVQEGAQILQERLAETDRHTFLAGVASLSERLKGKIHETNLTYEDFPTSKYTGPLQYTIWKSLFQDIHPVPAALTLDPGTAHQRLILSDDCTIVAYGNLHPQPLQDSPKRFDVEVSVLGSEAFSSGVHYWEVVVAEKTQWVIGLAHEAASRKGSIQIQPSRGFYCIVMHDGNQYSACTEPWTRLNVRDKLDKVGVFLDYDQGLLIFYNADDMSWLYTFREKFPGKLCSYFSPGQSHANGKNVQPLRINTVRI
Chain of Caspase recruitment domain-containing protein 9 (Homo sapiens) + E3 ubiquitin-protein ligase TRIM62 (Homo sapiens) (Q9H257 whole entry, looked up, the tested form may be a part): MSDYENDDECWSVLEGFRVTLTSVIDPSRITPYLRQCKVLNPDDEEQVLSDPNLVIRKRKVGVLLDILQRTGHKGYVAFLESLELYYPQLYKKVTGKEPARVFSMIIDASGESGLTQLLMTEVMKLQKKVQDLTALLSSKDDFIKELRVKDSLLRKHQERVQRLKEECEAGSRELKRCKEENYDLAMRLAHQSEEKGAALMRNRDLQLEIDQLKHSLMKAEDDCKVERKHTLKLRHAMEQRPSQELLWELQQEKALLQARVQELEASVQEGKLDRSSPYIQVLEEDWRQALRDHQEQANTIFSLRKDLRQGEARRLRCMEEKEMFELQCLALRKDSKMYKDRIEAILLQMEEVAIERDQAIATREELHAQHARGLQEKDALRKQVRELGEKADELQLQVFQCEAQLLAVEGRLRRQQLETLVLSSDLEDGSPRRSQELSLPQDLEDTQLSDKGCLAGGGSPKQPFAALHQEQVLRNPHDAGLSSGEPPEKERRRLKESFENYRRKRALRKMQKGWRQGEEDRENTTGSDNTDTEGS
Turning to `O=C(O)c1ccccc1SC1CC(=O)N(Cc2ccccc2)C1=O` (stereo unspecified), the activity change, negative = inhibition was 6.92%.

Consider `C[C@H](CO)N1C[C@H](C)[C@@H](CN(C)C(=O)C2CCCCC2)OCCCC[C@H](C)Oc2ccc(NS(=O)(=O)c3cccs3)cc2C1=O`, for which the activity change, negative = inhibition was 6.34%. For the compound `CC1(C)Cc2c(c(N3CCOCC3)nc3sc(C(=O)NCc4ccco4)c(N)c23)CO1`, the activity change, negative = inhibition was -2.46%. The result for `Cc1ccc(C2CC(=O)C3=C(C2)Nc2ccccc2NC3c2cccnc2)cc1` (stereo unspecified) reads -0.28%; that for `CCN(CCNC(=O)C1CCN(S(=O)(=O)c2c(C)noc2C)CC1)c1ccccc1`, -0.84%. In the case of `C[C@H](CO)N1C[C@H](C)[C@@H](CN(C)C(=O)C2CCCCC2)OCCCC[C@H](C)Oc2ccc(NS(=O)(=O)c3ccc(F)cc3)cc2C1=O`, the activity change, negative = inhibition was 9.27%. Take `CCCc1cc(C(=O)N2CC[C@H]3CNC[C@H]32)n(C)n1`: the activity change, negative = inhibition is -0.754%. The result for `N#Cc1c2c(c(NCc3ccco3)n3c1nc1ccccc13)CCC2` reads 5.44%; that for `O=C(NC(Sc1ncccn1)C(=O)c1ccccc1)c1ccccc1` (stereo unspecified), 2.47%.

Consider `O=C(COC(=O)c1cc(-c2cccs2)nc2ccccc12)NCc1ccco1`, for which the activity change, negative = inhibition is -1.49%. In the case of `O=C(NCCc1ccco1)c1ccc(OCc2cn3ccccc3n2)cc1`, the activity change, negative = inhibition was 0.111%. The result for `O=[N+]([O-])c1c(NCCCO)cc(SCc2ccco2)c2nonc12` reads 15.3%; that for `O=C(Cc1ccc(S(=O)(=O)N2CCOCC2)s1)Nc1nc2c(s1)CCCC2`, -0.777%. With `O=C(NC1CC1)c1cc(-c2ccco2)nc2ccccc12`, the activity change, negative = inhibition is -6.41%. The result for `CC1CCN(c2nc(-c3ccco3)c3c(c2C#N)CC(C)(C)OC3)CC1` reads 5.51%. The result for `N#Cc1c(N)oc(-c2ccco2)c1-c1ccco1` reads -6.71%; that for `O=[N+]([O-])c1ccc2cc[nH]c2c1`, 7.88%; that for `COCC(=O)N1CCCC2(CCN(CCN3CCCC3)C2=O)C1` (stereo unspecified), -5.85%. Under `O=C1c2ccccc2-c2nc3ccccc3nc21` stands -4.55%; under `O=C(COC(=O)CCC(=O)c1cccs1)NCc1ccco1`, 0.961%; under `O=C(Nc1cccc2ccccc12)NC1CC1`, -2.1%. Regarding `FC(F)(F)c1cc(Cl)c2nnc(C(F)(F)Cl)n2c1`, the activity change, negative = inhibition is 1.08%. Under `O=C(Nc1nc(-c2ccco2)c(-c2ccco2)s1)c1ccc(F)cc1F` stands 6.3%.

On to `O=C(Nc1ncccc1O)c1ccc(OCC2CCCO2)cc1` (stereo unspecified), for which the activity change, negative = inhibition is 2.58%. Under `On1c(-c2ccco2)nc2c1CCc1nonc1-2` stands -2.2%; under `Cc1ccc(Nc2nc(C(=O)Nc3ccc(Cl)cc3)nc3ccccc23)cc1`, -19.6%; under `Cc1scc(C(=O)NCc2ccco2)c1-c1ccccc1`, 1.82%.

With `O=C1c2ccccc2S(=O)(=O)N1Cc1cccc(S(=O)(=O)N2CCOCC2)c1`, the activity change, negative = inhibition is 5.11%. Under `CC1Cc2ccccc2N1CC(=O)NC(=O)NC(C)(C)C` (stereo unspecified) stands 2.18%; under `COCCn1c(C)cc(-c2csc(N)n2)c1C`, 0.765%. As to `CC(C)C(CC(=O)NCc1ccco1)c1ccco1` (stereo unspecified), the activity change, negative = inhibition was -8.54%. Take `C=CCNc1ncnc2c1CCN(C(=O)c1ccc(CSC)o1)CC2`: the activity change, negative = inhibition was 2.9%. On to `CCOC(=O)C1CCN(C(=O)CN(Cc2ccccc2)S(C)(=O)=O)CC1`, for which the activity change, negative = inhibition is -5.24%.

Take `Cc1cccc(Nc2nc(C(=O)Nc3cc(F)ccc3F)nc3ccccc23)c1`: the activity change, negative = inhibition was 1.63%. As to `C[C@H](CO)N1C[C@H](C)[C@@H](CN(C)CC2CCCCC2)OCCCC[C@H](C)Oc2ccc(NS(=O)(=O)c3ccc(Cl)cc3)cc2C1=O`, the activity change, negative = inhibition is 8.08%. Under `Cc1ccc(Cc2cnc(N)s2)o1` stands 18.6%.
